Data on eight compounds can be found in ChEMBL document CHEMBL1961873, “Compounds: GSK PKIS; Assays: Nanosyn kinase panel” (2012).

Assay [1] has as its target T1, Inhibitor of nuclear factor kappa-B kinase subunit epsilon (Homo sapiens) (UniProt Q14164).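 Further: reported values are averaged percent inhibition figures against human IKKε.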
T1 sequence (whole entry): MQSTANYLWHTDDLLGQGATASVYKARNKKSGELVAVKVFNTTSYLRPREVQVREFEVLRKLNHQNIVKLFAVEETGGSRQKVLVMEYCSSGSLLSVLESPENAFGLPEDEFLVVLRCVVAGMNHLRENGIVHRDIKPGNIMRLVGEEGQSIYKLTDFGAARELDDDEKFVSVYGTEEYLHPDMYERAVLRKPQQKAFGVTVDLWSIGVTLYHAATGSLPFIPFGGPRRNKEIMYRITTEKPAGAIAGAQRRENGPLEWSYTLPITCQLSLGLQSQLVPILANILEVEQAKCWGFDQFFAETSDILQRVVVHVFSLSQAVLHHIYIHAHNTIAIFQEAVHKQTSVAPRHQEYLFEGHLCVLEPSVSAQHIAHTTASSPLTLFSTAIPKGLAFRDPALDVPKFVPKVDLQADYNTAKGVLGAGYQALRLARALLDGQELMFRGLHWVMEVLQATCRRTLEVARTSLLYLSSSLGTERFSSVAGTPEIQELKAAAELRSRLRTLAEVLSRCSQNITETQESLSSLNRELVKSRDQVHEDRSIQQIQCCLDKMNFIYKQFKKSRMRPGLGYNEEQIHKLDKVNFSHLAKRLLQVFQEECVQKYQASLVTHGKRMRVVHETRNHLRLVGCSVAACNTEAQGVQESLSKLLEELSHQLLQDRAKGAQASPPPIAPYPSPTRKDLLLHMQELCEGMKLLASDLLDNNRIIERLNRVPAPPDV
As to conditions: at 1 µM.

Assay [2] addresses T2, Serine/threonine-protein kinase Nek1 (Homo sapiens) (UniProt Q96PY6).
T2 sequence (whole entry): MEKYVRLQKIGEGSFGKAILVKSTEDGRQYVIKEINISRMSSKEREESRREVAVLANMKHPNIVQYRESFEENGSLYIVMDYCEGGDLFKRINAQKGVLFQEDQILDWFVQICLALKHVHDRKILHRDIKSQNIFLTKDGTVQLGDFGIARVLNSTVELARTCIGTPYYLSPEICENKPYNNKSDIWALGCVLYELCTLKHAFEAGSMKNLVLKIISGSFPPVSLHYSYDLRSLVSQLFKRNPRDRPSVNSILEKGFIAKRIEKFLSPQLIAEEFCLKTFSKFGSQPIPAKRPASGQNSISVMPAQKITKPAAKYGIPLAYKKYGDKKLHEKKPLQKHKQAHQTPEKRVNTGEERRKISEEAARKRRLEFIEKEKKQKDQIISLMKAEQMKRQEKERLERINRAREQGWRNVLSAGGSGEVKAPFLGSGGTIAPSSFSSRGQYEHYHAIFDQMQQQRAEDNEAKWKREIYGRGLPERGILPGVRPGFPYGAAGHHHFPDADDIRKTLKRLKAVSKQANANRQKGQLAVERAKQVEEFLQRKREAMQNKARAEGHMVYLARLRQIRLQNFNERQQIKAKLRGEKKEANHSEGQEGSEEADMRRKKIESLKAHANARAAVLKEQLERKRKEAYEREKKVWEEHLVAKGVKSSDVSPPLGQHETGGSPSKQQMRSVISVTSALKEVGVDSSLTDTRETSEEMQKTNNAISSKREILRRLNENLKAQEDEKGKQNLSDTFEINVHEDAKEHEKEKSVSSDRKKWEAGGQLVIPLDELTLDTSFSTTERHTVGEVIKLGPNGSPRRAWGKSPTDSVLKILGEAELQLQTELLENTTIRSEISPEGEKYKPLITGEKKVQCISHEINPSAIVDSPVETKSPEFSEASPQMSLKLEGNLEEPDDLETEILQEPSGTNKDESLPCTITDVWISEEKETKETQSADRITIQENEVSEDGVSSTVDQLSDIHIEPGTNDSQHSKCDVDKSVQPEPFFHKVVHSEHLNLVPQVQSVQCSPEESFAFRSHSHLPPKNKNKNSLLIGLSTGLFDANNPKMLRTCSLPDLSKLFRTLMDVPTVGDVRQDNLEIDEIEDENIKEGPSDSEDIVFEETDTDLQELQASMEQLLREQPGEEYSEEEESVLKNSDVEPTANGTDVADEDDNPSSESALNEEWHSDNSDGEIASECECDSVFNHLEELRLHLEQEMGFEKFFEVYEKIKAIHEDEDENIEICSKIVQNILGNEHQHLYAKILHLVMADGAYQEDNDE
As to conditions: at 0.1 µM.

Assay [3] has as its target T2, Serine/threonine-protein kinase Nek1 (Homo sapiens). The note with it: at 1 µM.
In assay [4] the target is T3, Serine/threonine-protein kinase Nek2 (Homo sapiens) (UniProt P51955).
T3 sequence (whole entry): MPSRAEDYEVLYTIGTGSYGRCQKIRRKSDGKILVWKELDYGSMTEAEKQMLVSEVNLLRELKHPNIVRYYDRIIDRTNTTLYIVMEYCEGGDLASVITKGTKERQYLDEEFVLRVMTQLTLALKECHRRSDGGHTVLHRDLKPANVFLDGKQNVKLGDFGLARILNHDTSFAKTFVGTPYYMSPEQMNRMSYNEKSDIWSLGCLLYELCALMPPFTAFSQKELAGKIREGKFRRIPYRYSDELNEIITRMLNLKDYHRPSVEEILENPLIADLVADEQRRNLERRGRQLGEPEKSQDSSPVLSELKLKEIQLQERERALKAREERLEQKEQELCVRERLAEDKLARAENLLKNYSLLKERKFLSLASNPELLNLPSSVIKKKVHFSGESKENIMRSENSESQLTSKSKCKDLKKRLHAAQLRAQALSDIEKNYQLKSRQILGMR
The note with it: at 0.1 µM.

Assay [5] deals with T3, Serine/threonine-protein kinase Nek2 (Homo sapiens). The note with it: at 1 µM.
Assay [6] deals with Serine/threonine-protein kinase Nek6 (Homo sapiens) (UniProt Q9HC98). As to conditions: at 0.1 µM.
Chain of Serine/threonine-protein kinase Nek6 (Homo sapiens) (Q9HC98 whole entry): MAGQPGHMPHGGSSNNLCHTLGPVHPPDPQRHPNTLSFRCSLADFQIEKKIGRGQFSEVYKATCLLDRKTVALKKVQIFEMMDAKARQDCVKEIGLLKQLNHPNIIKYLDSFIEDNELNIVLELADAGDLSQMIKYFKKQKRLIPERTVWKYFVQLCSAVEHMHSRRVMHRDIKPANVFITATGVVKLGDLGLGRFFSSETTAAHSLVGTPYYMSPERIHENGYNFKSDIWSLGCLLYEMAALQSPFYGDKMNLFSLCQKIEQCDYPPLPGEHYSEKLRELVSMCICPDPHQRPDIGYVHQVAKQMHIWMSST
Assay [7] has the same target. The note with it: at 1 µM.
Assay [8] deals with Serine/threonine-protein kinase Nek7 (Homo sapiens) (UniProt Q8TDX7). As to conditions: at 0.1 µM.
Chain of Serine/threonine-protein kinase Nek7 (Homo sapiens) (Q8TDX7 whole entry, looked up): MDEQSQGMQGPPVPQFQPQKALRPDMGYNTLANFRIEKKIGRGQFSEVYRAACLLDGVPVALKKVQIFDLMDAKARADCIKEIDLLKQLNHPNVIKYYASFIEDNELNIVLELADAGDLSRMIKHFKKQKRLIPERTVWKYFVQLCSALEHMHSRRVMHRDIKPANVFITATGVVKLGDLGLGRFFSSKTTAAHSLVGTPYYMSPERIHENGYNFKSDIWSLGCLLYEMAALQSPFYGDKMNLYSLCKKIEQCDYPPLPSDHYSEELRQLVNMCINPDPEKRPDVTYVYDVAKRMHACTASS
The target is the same in assay [9]. As to conditions: at 1 µM.
In assay [10] the target is T4, Serine/threonine-protein kinase Nek9 (Homo sapiens) (UniProt Q8TD19).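 Further: reported value is the mean percent inhibition of NEK9.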
T4 sequence (whole entry): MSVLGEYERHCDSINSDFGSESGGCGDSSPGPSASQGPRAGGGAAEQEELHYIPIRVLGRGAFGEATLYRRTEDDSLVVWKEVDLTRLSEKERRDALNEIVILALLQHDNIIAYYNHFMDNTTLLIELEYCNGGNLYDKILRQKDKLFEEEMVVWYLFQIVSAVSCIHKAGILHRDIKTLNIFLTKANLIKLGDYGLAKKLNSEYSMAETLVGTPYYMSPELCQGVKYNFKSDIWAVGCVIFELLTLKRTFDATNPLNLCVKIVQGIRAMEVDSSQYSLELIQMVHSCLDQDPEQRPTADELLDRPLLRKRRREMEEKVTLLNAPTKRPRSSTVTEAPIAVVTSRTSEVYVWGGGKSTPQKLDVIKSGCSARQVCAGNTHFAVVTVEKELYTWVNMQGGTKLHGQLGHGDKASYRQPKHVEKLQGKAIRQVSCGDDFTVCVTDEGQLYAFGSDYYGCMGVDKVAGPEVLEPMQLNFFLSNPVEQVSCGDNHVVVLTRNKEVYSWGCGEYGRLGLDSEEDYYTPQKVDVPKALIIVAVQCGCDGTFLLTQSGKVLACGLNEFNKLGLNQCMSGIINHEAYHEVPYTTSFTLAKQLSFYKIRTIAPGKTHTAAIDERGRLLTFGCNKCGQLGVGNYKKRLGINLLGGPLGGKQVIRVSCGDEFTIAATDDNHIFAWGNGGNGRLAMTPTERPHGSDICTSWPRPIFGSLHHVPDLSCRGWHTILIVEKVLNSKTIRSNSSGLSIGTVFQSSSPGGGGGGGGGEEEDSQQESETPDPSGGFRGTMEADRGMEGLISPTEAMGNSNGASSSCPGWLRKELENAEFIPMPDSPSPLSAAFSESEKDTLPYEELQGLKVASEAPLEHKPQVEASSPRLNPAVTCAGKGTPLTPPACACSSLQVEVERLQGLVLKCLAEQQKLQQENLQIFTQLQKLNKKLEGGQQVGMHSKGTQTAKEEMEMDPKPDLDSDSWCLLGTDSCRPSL
The note with it: at 0.1 µM.

Turning to `C[C@@H](Oc1cc(-n2cnc3ccc(OCC4CCN(C)CC4)cc32)sc1C(N)=O)c1ccccc1C(F)(F)F`, the inhibition was -1.35% in assay [1]; 18.4% in [2]; 60.5% in assay [3]; 23.6% in assay [4]; 69.2% in assay [5]; -1.61% in assay [6]. Besides, the inhibition was 0.33% in [7], -2.74% in [8], -0.71% in assay [9] and 88.3% in assay [10].

On to `NS(=O)(=O)c1ccc(-c2cc3ccncc3cc2OCc2ccccc2)cc1`, for which the inhibition in assay [1] is 2.21%; in [2], 2.31%; in assay [3], 2.44%; in assay [4], 3.99%; in assay [5], 3.04%; in assay [6], 3.18%. Besides, the inhibition was 3.3% in assay [7], 5.28% in [8], 4.88% in assay [9] and 9.27% in assay [10].

For the compound `CCOc1nccc2c1nc(-c1nonc1N)n2CC`, the inhibition in assay [1] stood at 6.4%; in assay [2], 5.3%; in [3], 8.93%; in assay [4] it was 3.98%; in [5] it was 7.87%; in [6], 5.75%. Besides, the inhibition in assay [7] was found to be 5.08%; in assay [8], 2.9%; in assay [9], 3.26%; in assay [10], 6.44%.

`CN(c1ccc(NC(=O)Nc2ccc(OC(F)(F)F)cc2)cc1)c1ccnc(Nc2cccc(S(N)(=O)=O)c2)n1`: the inhibition is 7.75% in assay [1]; 0.8% in assay [2]; 2.63% in assay [3]; 2.68% in assay [4]; 3.03% in assay [5]; 1.81% in assay [6]. The inhibition in assay [7] is 0.14%; in [8], 1.37%; in [9] it was -1.48%; in [10] it was 2.65%.

Regarding `Cc1ccc(NC(=O)CC2CC2)cc1-c1ccc(C(=O)NCC2CC2)cc1`, the inhibition in assay [1] stood at 3.27%; in assay [2] it was 2.27%; in assay [3] it was 3.32%; in [4], 3.73%; in assay [5] it was 3.66%; in assay [6], 2.7%. The inhibition in assay [7] stood at 0.33%; in assay [8], 4.87%; in [9] it was 4.36%; in assay [10] it was 5.37%.

For the compound `CCCN1CCCC(c2ccc(Nc3nc(Nc4cc(F)ccc4C(N)=O)c4cc[nH]c4n3)c(OC)c2)C1` (stereo not given), the inhibition in assay [1] is 8.28%; in [2], 3.63%; in assay [3], 21.6%; in [4], 6.55%; in assay [5] it was 11.1%; in assay [6], 1.92%. Further, the inhibition in assay [7] was determined as 3.03%; in [8], 6.42%; in [9] it was 7.03%; in assay [10], 9.57%.

Turning to `Nc1nccc(C#Cc2cncnc2Nc2ccc(OCc3cccc(F)c3)c(Cl)c2)n1`, the inhibition amounted to 6.36% in [1]; 2.09% in assay [2]; 3.18% in assay [3]; 4.14% in assay [4]; 5.98% in assay [5]; 1.4% in assay [6]. In addition, the inhibition is -0.89% in assay [7], 3.1% in [8], 3.35% in [9] and 8.89% in assay [10].

`O=C1Nc2ccccc2/C1=C/Nc1ccc2[nH]c(=O)[nH]c2c1`: the inhibition in [1] amounted to 23.3%; in assay [2], 2.99%; in assay [3] it was 2.85%; in [4], 5.3%; in assay [5], 5.56%; in assay [6], 2.8%. The inhibition in assay [7] stood at 4.32%; in assay [8] it was 6.08%; in assay [9] it was 4.96%; in assay [10], 9.7%.
